# Results from PubChem BioAssay (NCATS).
# The source made the active and inactive calls. Calls come from the whole dose curve; as a rule, active = well fitted curve in the direction sought with a large enough effect; inconclusive = small, poorly fitted or top-dose-only effect, or another doubt; inactive = no such curve, though single readings can be large or run the other way.
# Assay: Cellular Toxicity (caspase-3) HUV-EC-C (AID 656);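 note: 0% = DMSO basal and 100% = 100 µM tamoxifen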
# Settings: HUV-EC-C cells, caspase-3 activation (apoptosis); series mostly up to 92.2 µM; caspase-3 activation: at the top concentration
# Source text: NIH Chemical Genomics Center [NCGC]
# NIH Molecular Libraries Screening Centers Network [MLSCN]
# National Institutes of Environmental Health Sciences [NIEHS]
# National Toxicology Program [NTP]
# We have developed a 1536-well cell-based assay for quantitative high throughput screening (qHTS) against a number of cell lines to determine in vitro caspase 3/7 of small molecules. This particular assay uses the HUV-EC-C cell line which is derived from normal human vascular endothelial cells.
# NCGC Assay Protocol Summary:
# The Caspase-Glo 3/7 assay (Promega) is a homogeneous method to measure caspase-3 and caspase-7 activities in cultured cells. The quantitation of caspase 3/7 activity is based on the cleavage of a peptide-aminoluciferin substrate. After caspase cleaves the substrate the free aminoluciferin is liberated and serves as the substrate of luciferase, which generates the light. The luminescent signal is proportional to amount of caspase 3/7 activity present.
# Using the Caspase-Glo 3/7 assay, the amount of caspase 3/7 activity was measured in the HUV-EC-C cell line with complete culture medium following compound treatment for 16 hours. The assay was performed in opaque white 1536-well plates. In the screen, tamoxifen and doxorubicin were used as positive controls. Library compounds were measured for their ability to cause the activation of caspase 3/7 in the cell line, as reflected by an increase in luminescence signal, in a concentration-dependent manner. Data were normalized to the controls for basal activity (DMSO only) and 100% stimulation (100 uM tamoxifen). AC50 values were determined from concentration-response data modeled with the standard Hill equation.
# qHTS protocol for caspase 3/7 assay in HUV-EC-C cell line
# [Step] [Parameter] [Value] [Description]
# 1. Reagent; 5 uL; 1000 HUV-EC-C cells/well
# 2. Time; 5 hr; 37 °C incubation
# 4. Controls; 23 nL; Tamoxifen 0.23 uM to 100 uM & doxorubicin 7.0 pM to 100 uM
# 5. Time; 16 hr; 37 °C incubation
# 6. Reagent; 5 uL; Caspase-Glo 3/7 reagent
# 7. Time; 20 min; Room Temperature
# 8. Detection; Luminescence; Viewlux plate reader
# Keywords: caspase 3/7, apoptosis, HUV-EC-C cell line, luminescence, NTPHTS, NTPHTS_NCGC, NIEHS, EPA, DSSTox, MLSMR, MLSCN, NIH Roadmap, qHTS, NCGC
row,Compound,caspase-3 activation
1,O=C(O)c1cc(N=Nc2ccc([N+](=O)[O-])cc2)ccc1O,-10.7% (inactive)
2,COc1ccc(C)cc1N,-3.28% (inactive)
3,Cc1ccc(S(N)(=O)=O)cc1,-1.8% (inactive)
4,Cc1cc2nc(N)sc2cc1C,-11.1% (inactive)
5,O=CC(=O)c1ccccc1,-2.1% (inactive)
6,CCc1ccc(C(c2ccc(CC)cc2)C(Cl)Cl)cc1,-2.56% (inactive)
7,CC(=O)Nc1cccc(C)c1,7.87% (inactive)
8,Nc1ccc(-c2ccc(N)c(O)c2)cc1O,-0.873% (inactive)
9,CCN(CC)c1ccc2c(C)cc(=O)oc2c1,1.38% (inactive)
10,Clc1nc2ccccc2nc1Cl,-3.16% (inactive)
11,c1ccc2c(c1)ccc1ccccc12,-0.622% (inactive)
12,O=c1[nH]ncc2ccccc12,1.55% (inactive)
13,CC(=O)OC(C(=O)c1ccccc1)c1ccccc1 (stereo not given),-4.11% (inactive)
14,CCCCC(CC)COP(=O)(OCC(CC)CCCC)OCC(CC)CCCC (stereo not given),2.08% (inactive)
15,CC(=O)CC(=O)Nc1ccccc1,1.31% (inactive)
16,Cc1cc(-c2ccc(N=Nc3cc(S(=O)(=O)O)c4ccccc4c3N)c(C)c2)ccc1N=Nc1cc(S(=O)(=O)O)c2ccccc2c1N,-1.04% (inactive)
17,C=CC1CO1 (stereo not given),0.256% (inactive)
18,OC1CCCCC1,4.72% (inactive)
19,CCOC(=O)C1OC1c1ccccc1 (stereo not given),-1.03% (inactive)
20,O=[N+]([O-])c1cc(N(CCO)CCO)ccc1NCCO,-2.85% (inactive)

row,Compound,caspase-3 activation
1,CC(C)(C)C(=O)C1C(=O)c2ccccc2C1=O,-0.0998% (inactive)
2,CCCCCCc1ccc(-c2ccc(C#N)cc2)cc1,1.27% (inactive)
3,Oc1cc2c(cc1O)[C@H]1c3ccc(O)c(O)c3OC[C@@]1(O)C2,-7.36% (inactive)
4,C=C(C#N)C(=O)OCC,-2.09% (inactive)
5,Cc1ccc(C(=O)O)cc1[N+](=O)[O-],-3.32% (inactive)
6,CC(C)OCC1CO1 (stereo not given),1.2% (inactive)
7,Cc1c(C(=O)O)c(O)cc2c1C(=O)c1c(O)c([C@H]3O[C@H](CO)[C@@H](O)[C@H](O)[C@H]3O)c(O)c(O)c1C2=O,-3.1% (inactive)
8,C=CC(=O)CC,1.72% (inactive)
9,CCCCCCCC/C=C\CCCCCCCC(=O)N(CCO)CCO,16.6% (inactive)
10,CN(C)c1ccc(C(=N)c2ccc(N(C)C)cc2)cc1,9.88% (inactive)
11,O=[N+]([O-])c1cc(Cl)c(Cl)c(Cl)c1Cl,-5.98% (inactive)
12,O=Nc1ccc(Nc2ccccc2)cc1,-9.64% (inactive)
13,CC(=O)OCc1ccc2c(c1)OCO2,-2.24% (inactive)
14,O=C1c2ccccc2C(=O)C1(O)O,-0.929% (inactive)
15,COc1ccc([N+](=O)[O-])cc1N,-1.66% (inactive)
16,C=Cc1cccc(C)c1,-1.52% (inactive)
17,Nc1cc([N+](=O)[O-])ccc1O,2.71% (inactive)
18,Cc1ccc(O)c(N)c1,-5.8% (inactive)
19,c1cc2c3c(c1)ccc1cccc(c13)C2,-0.791% (inactive)
20,O=C(Cl)c1ccc([N+](=O)[O-])cc1,0.446% (inactive)
